{"source": "PubChem BioAssay AID1159580", "about": "(chemical genetic matrix, 2015)", "experiment": "chemical genetic growth profiling, strain panel (AID 1159580);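 note: tested at 20 µM; growth read once vehicle control cultures reached saturation at 30 °C; 1 = growth at the plate median or of vehicle wells; lower values mean less growth of the strain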", "conditions": "S. cerevisiae deletion strains, growth OD", "key": {"[1]": {"conditions": "locus YMR307W, strain GAS1, stronger effect = lower value"}, "[2]": {"conditions": "locus YNL322C, strain KRE1, stronger effect = lower value"}}, "note": "Among all 5,500 compounds or so, about 2,000 (36%) were called active. Not shown: some 18% with an inconclusive outcome. The list shows a part of the results. Unmarked numbers belong to inactive results. Cut-off read from the data, not from the text of the source: active = normalized growth mostly below about 0.91 (no sharp cut-off); inconclusive = no clear call, values can overlap the other calls; inactive = mostly above about 0.92.", "data": [{"smiles": "NC(N)=NCc1cccc(I)c1", "values": [{"measurement": "normalized growth", "setting": "locus YAL040C, strain CLN3, stronger effect = lower value", "result": 0.995}, {"measurement": "normalized growth", "setting": "locus YCL061C, strain MRC1 (second series), stronger effect = lower value", "result": 0.991}, {"measurement": "normalized growth", "setting": "locus YDR150W, strain NUM1, stronger effect = lower value", "result": 1.01}, {"measurement": "normalized growth", "setting": "locus YDR363W, strain ESC2, stronger effect = lower value", "result": 1}, {"measurement": "normalized growth", "setting": "locus YER002W, strain NOP16, stronger effect = lower value", "result": 1}, {"measurement": "normalized growth", "setting": "[1]", "result": 0.997}, {"measurement": "normalized growth", "setting": "locus YNL128W, strain TEP1, stronger effect = lower value", "result": 1.02}, {"measurement": "normalized growth", "setting": "locus YNL175C, strain NOP13, stronger effect = lower value", "result": 1.01}, {"measurement": "normalized growth", "setting": "locus YNL197C, strain WHI3, stronger effect = lower value", "result": 0.987}, {"measurement": "normalized growth", "setting": "locus YNL224C, strain SQS1, stronger effect = lower value", "result": 1.01}, {"measurement": "normalized growth", "setting": "[2]", "result": 0.982}, {"measurement": "normalized growth", "setting": "locus YOR083W, strain WHI5 (second series), stronger effect = lower value", "result": 0.99}, {"measurement": "normalized growth", "setting": "locus YPL055C, strain LGE1, stronger effect = lower value", "result": 1.02}]}, {"smiles": "C=C(C)C1Cc2c(ccc(C(=O)O)c2O)O1", "note": "(stereo not drawn)", "values": [{"measurement": "normalized growth", "setting": "locus YBR021W, strain FUR4, stronger effect = lower value", "result": 0.931}, {"measurement": "normalized growth", "setting": "locus YBR229C, strain ROT2, stronger effect = lower value", "result": 0.984}, {"measurement": "normalized growth", "setting": "locus YCL029C, strain bik1, stronger effect = lower value", "result": 0.979}, {"measurement": "normalized growth", "setting": "locus YDL035C, strain GPR1, stronger effect = lower value", "result": 1.03}, {"measurement": "normalized growth", "setting": "locus YDL074C, strain BRE1, stronger effect = lower value", "result": 1.02}, {"measurement": "normalized growth", "setting": "locus YDL101C, strain DUN1, stronger effect = lower value", "result": 1.02}, {"measurement": "normalized growth", "setting": "locus YDL134C, strain PPH21, stronger effect = lower value", "result": 1.03}, {"measurement": "normalized growth", "setting": "locus YDL185W, strain tfp1, stronger effect = lower value", "result": "0.86 (active)"}, {"measurement": "normalized growth", "setting": "locus YDL192W, strain arf1, stronger effect = lower value", "result": 0.965}, {"measurement": "normalized growth", "setting": "locus YDR101C, strain arx1, stronger effect = lower value", "result": 0.954}, {"measurement": "normalized growth", "setting": "locus YDR162C, strain NBP2, stronger effect = lower value", "result": 1.03}, {"measurement": "normalized growth", "setting": "locus YDR318W, strain mcm21, stronger effect = lower value", "result": 0.963}, {"measurement": "normalized growth", "setting": "locus YDR388W, stronger effect = lower value", "result": 0.953}, {"measurement": "normalized growth", "setting": "locus YDR502C, strain sam2, stronger effect = lower value", "result": 0.979}, {"measurement": "normalized growth", "setting": "locus YEL061C, strain CIN8, stronger effect = lower value", "result": 0.991}, {"measurement": "normalized growth", "setting": "locus YER110C, stronger effect = lower value", "result": 0.944}, {"measurement": "normalized growth", "setting": "locus YER155C, strain BEM2, stronger effect = lower value", "result": 0.946}, {"measurement": "normalized growth", "setting": "locus YER167W, strain BCK2, stronger effect = lower value", "result": 1}, {"measurement": "normalized growth", "setting": "locus YGL078C, strain dbp3, stronger effect = lower value", "result": 0.932}, {"measurement": "normalized growth", "setting": "locus YGL086W, strain mad1, stronger effect = lower value", "result": 0.982}, {"measurement": "normalized growth", "setting": "locus YGL248W, strain PDE1, stronger effect = lower value", "result": 1}, {"measurement": "normalized growth", "setting": "locus YGR135W, strain pre9, stronger effect = lower value", "result": 0.969}, {"measurement": "normalized growth", "setting": "locus YGR252W, strain gcn5, stronger effect = lower value", "result": 0.871}, {"measurement": "normalized growth", "setting": "locus YHR030C, strain SLT2, stronger effect = lower value", "result": 0.982}, {"measurement": "normalized growth", "setting": "locus YHR079C, strain IRE1 (second series), stronger effect = lower value", "result": 0.948}, {"measurement": "normalized growth", "setting": "locus YHR094C, strain hxt1, stronger effect = lower value", "result": 0.944}, {"measurement": "normalized growth", "setting": "locus YHR129C, strain ARP1, stronger effect = lower value", "result": 0.993}, {"measurement": "normalized growth", "setting": "locus YHR200W, strain rpn10, stronger effect = lower value", "result": 0.958}, {"measurement": "normalized growth", "setting": "locus YIL066C, strain RNR3, stronger effect = lower value", "result": 1.03}, {"measurement": "normalized growth", "setting": "locus YIL073C, strain SPO22, stronger effect = lower value", "result": 1.05}, {"measurement": "normalized growth", "setting": "locus YIL125W, strain kgd1, stronger effect = lower value", "result": "0.91 (active)"}, {"measurement": "normalized growth", "setting": "locus YIR030C, strain dcg1, stronger effect = lower value", "result": 0.957}, {"measurement": "normalized growth", "setting": "locus YJL095W, strain BCK1, stronger effect = lower value", "result": 1.04}, {"measurement": "normalized growth", "setting": "locus YJL134W, strain LCB3, stronger effect = lower value", "result": 0.979}, {"measurement": "normalized growth", "setting": "locus YJL168C, strain set2, stronger effect = lower value", "result": 0.946}, {"measurement": "normalized growth", "setting": "locus YJL187C, strain SWE1 (second series), stronger effect = lower value", "result": 1.02}, {"measurement": "normalized growth", "setting": "locus YJR043C, strain POL32, stronger effect = lower value", "result": 1.02}, {"measurement": "normalized growth", "setting": "locus YJR075W, strain HOC1, stronger effect = lower value", "result": 1.01}, {"measurement": "normalized growth", "setting": "locus YKL009W, strain mrt4, stronger effect = lower value", "result": "0.865 (active)"}, {"measurement": "normalized growth", "setting": "locus YKL068W, stronger effect = lower value", "result": "0.91 (active)"}, {"measurement": "normalized growth", "setting": "locus YKL085W, strain MDH1 (second series), stronger effect = lower value", "result": 0.931}, {"measurement": "normalized growth", "setting": "locus YKL085W, strain MDH1, stronger effect = lower value", "result": 0.931}, {"measurement": "normalized growth", "setting": "locus YKL190W, strain CNB1, stronger effect = lower value", "result": 0.998}, {"measurement": "normalized growth", "setting": "locus YKR001C, strain vps1, stronger effect = lower value", "result": 0.901}, {"measurement": "normalized growth", "setting": "locus YLR039C, strain RIC1, stronger effect = lower value", "result": 1.07}, {"measurement": "normalized growth", "setting": "locus YLR058C, strain SHM2, stronger effect = lower value", "result": 1}, {"measurement": "normalized growth", "setting": "locus YLR102C, strain apc9, stronger effect = lower value", "result": 0.942}, {"measurement": "normalized growth", "setting": "locus YLR262C, strain YPT6, stronger effect = lower value", "result": 1.08}, {"measurement": "normalized growth", "setting": "locus YLR268W, strain sec22, stronger effect = lower value", "result": 0.99}, {"measurement": "normalized growth", "setting": "locus YLR330W, strain CHS5, stronger effect = lower value", "result": 0.976}, {"measurement": "normalized growth", "setting": "locus YLR342W, strain FKS1 (second series), stronger effect = lower value", "result": 0.998}, {"measurement": "normalized growth", "setting": "locus YLR371W, strain rom2, stronger effect = lower value", "result": 0.957}, {"measurement": "normalized growth", "setting": "locus YLR418C, strain cdc73, stronger effect = lower value", "result": 0.957}, {"measurement": "normalized growth", "setting": "locus YML016C, strain PPZ1, stronger effect = lower value", "result": 0.987}, {"measurement": "normalized growth", "setting": "locus YML032C, strain rad52, stronger effect = lower value", "result": 0.988}, {"measurement": "normalized growth", "setting": "locus YML124C, strain tub3, stronger effect = lower value", "result": 0.957}, {"measurement": "normalized growth", "setting": "locus YMR078C, strain ctf18, stronger effect = lower value", "result": 0.923}, {"measurement": "normalized growth", "setting": "locus YMR223W, strain ubp8, stronger effect = lower value", "result": 0.98}, {"measurement": "normalized growth", "setting": "[1]", "result": 0.972}, {"measurement": "normalized growth", "setting": "locus YNL067W, strain RPL9B, stronger effect = lower value", "result": 1.01}, {"measurement": "normalized growth", "setting": "locus YNL233W, strain BNI4, stronger effect = lower value", "result": 1.01}, {"measurement": "normalized growth", "setting": "locus YNL250W, strain rad50, stronger effect = lower value", "result": 0.911}, {"measurement": "normalized growth", "setting": "locus YNL271C, strain bni1, stronger effect = lower value", "result": "0.9 (active)"}, {"measurement": "normalized growth", "setting": "locus YNL298W, strain CLA4, stronger effect = lower value", "result": "0.795 (active)"}, {"measurement": "normalized growth", "setting": "locus YNL307C, strain MCK1, stronger effect = lower value", "result": 0.95}, {"measurement": "normalized growth", "setting": "[2]", "result": 0.993}, {"measurement": "normalized growth", "setting": "locus YNR052C, strain pop2, stronger effect = lower value", "result": 0.971}, {"measurement": "normalized growth", "setting": "locus YOL012C, strain htz1", "result": 1.06}, {"measurement": "normalized growth", "setting": "locus YOL147C, strain pex11, stronger effect = lower value", "result": 0.955}, {"measurement": "normalized growth", "setting": "locus YOR061W, strain CKA2, stronger effect = lower value", "result": 0.995}, {"measurement": "normalized growth", "setting": "locus YOR069W, strain VPS5, stronger effect = lower value", "result": 0.99}, {"measurement": "normalized growth", "setting": "locus YOR136W, strain idh2, stronger effect = lower value", "result": 0.985}, {"measurement": "normalized growth", "setting": "locus YOR144C, strain elg1, stronger effect = lower value", "result": 0.948}, {"measurement": "normalized growth", "setting": "locus YOR184W, strain ser1, stronger effect = lower value", "result": 0.989}, {"measurement": "normalized growth", "setting": "locus YOR316C, strain cot1, stronger effect = lower value", "result": 0.939}, {"measurement": "normalized growth", "setting": "locus YPR119W, strain clb2, stronger effect = lower value", "result": 0.943}, {"measurement": "normalized growth", "setting": "locus YPR141C, strain kar3, stronger effect = lower value", "result": 0.918}, {"measurement": "normalized growth", "setting": "locus YPR163C, strain tif3, stronger effect = lower value", "result": 0.968}, {"measurement": "normalized growth", "setting": "locus YPR167C, strain met16, stronger effect = lower value", "result": 0.963}, {"measurement": "normalized growth", "setting": "strain wtn01, stronger effect = lower value", "result": 0.972}]}]}
